# Results from the supplement of paper PMC3414501.
# Structures can show the parent of a compound that is named as a salt.
# Test system: S. cerevisiae SK1 pCDA2-eGFP (USY613), sporulating;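 active = score above 5; some higher scores were not called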
# Test: CDA2-GFP sporulation assay sensitivity score (z-score vs DMSO controls); higher = stronger inhibition of sporulation, active = hit call of the paper
row,SMILES,CDA2-GFP sporulation assay sensitivity score
1,"C=CC1=C(C(=O)O)N2C(=O)[C@@H](NC(=O)/C(=N\OCC(=O)O)c3csc(N)n3)[C@H]2SC1 [Cefixime trihydrate] (stock concentration (mM, diluted 1:100): 10)",2.05 (inactive)
2,"C[N+]1(C)CCC(OC(=O)C(O)(c2ccccc2)C2CCCC2)C1 (stereo unspecified) [Glycopyrrolate] (stock concentration (mM, diluted 1:100): 10)",1.55 (inactive)
3,"Cc1cccc(Nc2ccncc2S(=O)(=O)NC(=O)NC(C)C)c1 [Torasemide] (stock concentration (mM, diluted 1:100): 9.9)",-0.45 (inactive)
4,"Cc1c(O)c(=O)ccn1C [Deferiprone] (stock concentration (mM, diluted 1:100): 10)",2.38 (inactive)
5,"CC1CNc2c(cccc2S(=O)(=O)N[C@@H](CCCNC(=N)N)C(=O)N2CC[C@@H](C)C[C@@H]2C(=O)O)C1 (stereo partly specified) [Argatroban] (stock concentration (mM, diluted 1:100): 10.1)",-1.04 (inactive)
6,"O=c1[nH]cnc2c1ncn2[C@H]1CC[C@@H](CO)O1 [Didanosine] (stock concentration (mM, diluted 1:100): 10.1)",-0.63 (inactive)
7,"Cc1[nH]cnc1CN1CCc2c(c3ccccc3n2C)C1=O [Alosetron hydrochloride] (stock concentration (mM, diluted 1:100): 8.9)",-0.89 (inactive)
8,"C[C@@H]1C[C@H]2[C@@H]3CCC4=CC(=O)C=C[C@]4(C)[C@@]3(F)[C@@H](O)C[C@]2(C)[C@H]1C(=O)CO [Desoximetasone] (stock concentration (mM, diluted 1:100): 10)",0.62 (inactive)
9,"NC1CCN(c2nc3c(cc2F)c(=O)c(C(=O)O)cn3-c2ccc(F)cc2F)C1 (stereo unspecified) [Tosufloxacin tosylate] (stock concentration (mM, diluted 1:100): 7)",1.34 (inactive)
10,"CN(C)CCN(Cc1ccccc1)c1ccccn1 [Tripelennamine hydrochloride] (stock concentration (mM, diluted 1:100): 10)",0.92 (inactive)
11,"CN1[C@@H]2CC[C@H]1C[C@@H](OC(=O)c1c[nH]c3ccccc13)C2 [Tropisetron hydrochloride] (stock concentration (mM, diluted 1:100): 7.7)",1.1 (inactive)
12,"CCCc1nc(C)c2c(=O)nc(-c3cc(S(=O)(=O)N4CCN(CC)CC4)ccc3OCC)[nH]n12 [Vardenafil citrate] (stock concentration (mM, diluted 1:100): 7.2)",4.72 (inactive)
13,"CC(C)/N=c1\cc2n(-c3ccc(Cl)cc3)c3ccccc3nc-2cc1Nc1ccc(Cl)cc1 [Clofazimine] (stock concentration (mM, diluted 1:100): 10)",0.66 (inactive)
14,"CC[C@H]1OC(=O)[C@H](C)[C@@H](O[C@H]2C[C@@](C)(OC)[C@@H](O)[C@H](C)O2)[C@H](C)[C@@H](O[C@@H]2O[C@H](C)C[C@H](N(C)C)[C@H]2O)[C@](C)(OC)C[C@@H](C)C(=O)[C@H](C)[C@@H](O)[C@]1(C)O [Clarithromycin] (stock concentration (mM, diluted 1:100): 10)",-0.51 (inactive)
15,"C[C@]12CC[C@@H]3c4ccc(O)cc4CC[C@H]3[C@@H]1CC[C@@H]2O [Beta-Estradiol] (stock concentration (mM, diluted 1:100): 10)",0.49 (inactive)
16,"CN(CCO)CC(O)Cn1cnc2c1c(=O)n(C)c(=O)n2C (stereo unspecified) [Xanthinol nicotinate] (stock concentration (mM, diluted 1:100): 10)",2.12 (inactive)
17,"CC(=O)O[C@H]1C[C@@H]2CC[C@@H]3[C@H](CC[C@@]4(C)[C@H]3C[C@H]([N+]3(C)CCCCC3)[C@@H]4OC(C)=O)[C@@]2(C)C[C@@H]1N1CCCCC1 [Vecuronium bromide] (stock concentration (mM, diluted 1:100): 10)",1.32 (inactive)
18,"CO[C@H]1/C=C/O[C@@]2(C)Oc3c(C)c(O)c4c(c3C2=O)C2=NC3(CCN(CC(C)C)CC3)NC2=C(NC(=O)/C(C)=C\C=C\[C@H](C)[C@H](O)[C@@H](C)[C@@H](O)[C@@H](C)[C@H](OC(C)=O)[C@@H]1C)C4=O [Rifabutin] (stock concentration (mM, diluted 1:100): 10)",6 (inactive)
19,"COc1ccc2[nH]c([S+]([O-])Cc3ncc(C)c(OC)c3C)nc2c1 (stereo unspecified) [Omeprazole] (stock concentration (mM, diluted 1:100): 10)",6.11 (inactive)
20,"CC=CC(=O)N(CC)c1ccccc1C [Crotamiton] (stock concentration (mM, diluted 1:100): 10.3)",2.32 (inactive)
21,"O=C(CCNNC(=O)c1ccncc1)NCc1ccccc1 [Nialamide] (stock concentration (mM, diluted 1:100): 10)",1.74 (inactive)
